# Source: PubChem BioAssay (EPA / NIEHS)
# The source made the active and inactive calls. The calls were made as follows: active = hit-call score of the fitted dose curve at least 0.9, where 1 is the maximum; inactive = score below 0.9.
# Read-out: solute carrier (SLC22A6), SLC22A6 (gene 9356)
# Experiment: LTEA_HepaRG_SLC22A6: Life Technologies and Expression Analysis (LTEA) Assay for solute carrier (SLC22A6) using HepaRG (AID 2283653)
# Details: mRNA level, 48 h; actives raise or lower the signal
# Description: LTEA_HepaRG is a cell based, multiplexed-readout assay that uses HepaRG, a human liver cell line, with measurements taken at 48 hours after chemical dosing on a 96-well plate.LTEA_HepaRG_SLC22A6 is one of 102 assay component(s) measured in the LTEA HepaRG cell culture assay. It is a marker of NR mediated transport.Data from the assay component LTEA_HepaRG_SLC22A6 was analyzed into 1 endpoint. This assay endpoint, LTEA_HepaRG_SLC22A6, was analyzed with bidirectional fitting relative to DMSO as the negative control and baseline of activity. Using a type of inducible reporter, measures of mRNA induction for gain or loss-of-signal activity can be used to understand regulation of transcription factor activity. To generalize the intended target to other relatable targets, this assay endpoint is annotated to the transporter intended target family, where the subfamily is organic anion transporter.
# A total of 1060 chemcials from the ToxCast library were tested in eight-point concentration-response experiments. Cell culture and cytotoxicity assays were conducted at Thermo Fisher Scientific's Custom Services facility (Madison, WI). A single lot of human HepaRG cells (Thermo Fisher Scientific, Frederick, MD) was used for the cell culture experiments. 96-well format collagen type I coated plates of human HepaRG cells were prepared using established methods. Briefly, cryopreserved HepaRG cells were thawed, plated at a density of approximately 100,000 cells/well in HepaRG Thaw, Plate, and General Purpose media (HPRG770, Thermo Fisher Scientific), and incubated for 48 hours. 0.5% DMSO was selected as vehicle control to balance the requisite need of DMSO in HepaRG cultures to maintain differentiation (for example, baseline metabolism, proportions of hepatocytes vs. cholangiocytes), while enabling further hepatic receptor pathway activation (for example, PXR and CAR) in response to chemical exposure. 48 hours after plating, the culture medium was replaced with HepaRG Serum-Free Incudtion Media. Cells were exposed to each test chemical in duplicate and maintained in CO2 incubators for another 48 hours. Chemical plates were thawed to room temperature and 200x concentrations of treatment groups were prepared. 8-point conentration-reponse curves were made with the highest exposure at 100 uM, followed by half-log dilutions, all in 0.5% DMSO. Each test plate contained variouse controls, induction positive controls (1mM phenobarbital), cytotoxicity positive controls ([…] aflatoxin B1), vehicle controls (0.5% DMSO), and total lysis controls (0.5% DMSO). Cell morphology images were taken using an Essen IncuCyte FLR automated microscope, with six 96-well plates imaged in about 24 minutes. Images were captured and exported and JPEG files. Spent culture media was transfered to black-well plates for the LDH assay, and remaining media was sorted at -80 C for later use. Cells were treated with RLT buffer and frozen until shipped for gene expression analysis. Total RNA was isolated from the cell suspension in 75 uL of Buffer RLT (Qiagen, Germantown, MD 20874) by Quintiles/Expression Analysis (Durham, NC) using a custom isolation procedure. Total RNA from each plate well was transferred to a preamplification plate. Fluidigm's 96.96 Dynamic ArrayTM (Fluidigm, Amsterdam, the Netherlands) technology was used for gene expression analyses by quantitative reverse transcription polymerase chain reaction (qRT-PCR, performed by Quintiles/Expression Analysis, Durham, NC)89. Standard TaqManTM Assays (Applied Biosystems/ThermoFisher Scientific, Foster City, CA) were used to assess the expression of 93 genes selected based on their selectivity and sensitivity to important hepatic receptors known to be modulated by environmental chemicals; importance in human hepatocyte functionality; and hepatotoxicity. […]
row,Compound,outcome
1,CCCN(CCC)c1c([N+](=O)[O-])cc(C(F)(F)F)cc1[N+](=O)[O-],inactive
2,CCCN(CCOc1c(Cl)cc(Cl)cc1Cl)C(=O)n1ccnc1,inactive
3,CCC(C)Nc1c([N+](=O)[O-])cc(C(C)(C)C)cc1[N+](=O)[O-] (stereo not given),inactive
4,CCOC1Oc2ccc(OS(C)(=O)=O)cc2C1(C)C (stereo not given),inactive
5,N#Cc1c(Cl)c(Cl)c(Cl)c(C#N)c1Cl,inactive
6,ClC1C(Cl)C(Cl)C(Cl)C(Cl)C1Cl (stereo not given),inactive
7,Cc1[nH]c(=O)n(C(C)(C)C)c(=O)c1Cl,inactive
8,CN1CSC(=S)N(C)C1,inactive
9,O=C1c2ccccc2C(=O)N1SC(Cl)(Cl)Cl,inactive
10,CC1(C)C(C=C(Cl)Cl)C1C(=O)OC(C#N)c1ccc(F)c(Oc2ccccc2)c1 (stereo not given),inactive
